# Calls of active or inactive are those of the source.
# Experiments:
# [1] = test system: Human papillomavirus type 1a protein E7 (residues 44-93); assay: small molecules binding HPV E7 44-93 – biochemical, small-molecule microarray, residues 44-93, 635 nm fluorescence, primary screen (AID 1108); settings: fluorescence 635 nm, higher = more signal;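 further: E7 fragment applied at 1 µg/mL in TBST for 1 h at 4 C; score combines spot fluorescence with its signal to noise ratio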
# [2] = hepatitis C replication reporter changes, two-sided – Huh7 cells, luciferase reporter, HCV replication inhibitor project, primary screen (AID 1109); settings: Huh7 HCV replicon luciferase reporter, 48 h; higher = more signal;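 further: huh7 hepatoma cells harbouring a luciferase neomycin HCV replicon reporter; luciferase luminescence as measure of HCV replicon replication; test concentration not given here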
# [3] = molecular target: Left-right determination factor 2 (Homo sapiens) (UniProt O00292); assay: small molecules binding LEFTY2 protein – biochemical, small-molecule microarray, 635 nm fluorescence scan, primary screen (AID 1110); settings: higher = more signal
# Left-right determination factor 2 (Homo sapiens), sequence (O00292 whole entry, looked up): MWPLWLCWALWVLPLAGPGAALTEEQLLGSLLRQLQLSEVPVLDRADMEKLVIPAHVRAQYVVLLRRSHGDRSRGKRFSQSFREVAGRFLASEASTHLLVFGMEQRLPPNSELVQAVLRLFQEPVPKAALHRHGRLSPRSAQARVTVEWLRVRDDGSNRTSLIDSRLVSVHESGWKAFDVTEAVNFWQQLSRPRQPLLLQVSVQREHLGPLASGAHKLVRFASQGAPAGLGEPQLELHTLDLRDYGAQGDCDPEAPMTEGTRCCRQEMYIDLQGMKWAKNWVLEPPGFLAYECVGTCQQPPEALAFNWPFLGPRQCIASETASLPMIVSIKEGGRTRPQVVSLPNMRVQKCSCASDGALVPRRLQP
# [4] = molecular target: Calmodulin-1 (Homo sapiens) (UniProt P0DP23); assay: small molecules binding calmodulin-1 with EGTA – biochemical, small-molecule microarray, Cy5-labelled CALM1, profiling panel (AID 1111); settings: Cy5-CALM1 binding fluorescence, higher = more signal;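 further: labelled calmodulin applied in Tris saline Tween buffer holding calcium plus EGTA and DTT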
# [5] = molecular target: Calmodulin-1 (Homo sapiens) (UniProt P0DP23); assay: small molecules binding Ca-loaded calmodulin-1 – biochemical, small-molecule microarray, Cy5-labelled CALM1, plus calcium, artefact control for SMM control-protein annotation, profiling panel (AID 1112); settings: Cy5-CALM1 binding fluorescence, higher = more signal;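 further: score merges spot fluorescence with signal to noise from triplicate slides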
# [6] = probe aWnt5a binding to arrayed compounds – biochemical, biotinylated probe, 635/667 nm fluorescence, primary screen (AID 1113); settings: small-molecule microarray, higher = more signal;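 further: score merges 667 nm fluorescence intensity with signal-to-noise per printed feature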
# [7] = probe aShh binding to arrayed compounds – biochemical, biotinylated probe, 635/667 nm fluorescence, primary screen (AID 1114); settings: small-molecule microarray, higher = more signal;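 further: probe is biotin-labelled aShh protein from a stem cell growth factor screen; measures binding of labelled protein to compounds printed on the slide; score merges feature fluorescence at 667 nm with signal-to-noise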
# [8] = probe aNog binding to arrayed compounds – biochemical, biotinylated probe, 635/667 nm fluorescence, primary screen (AID 1115); settings: small-molecule microarray, higher = more signal;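 further: probe is biotinylated aNog protein used at 0.15 µg/mL for 1 h at 4 C; z-score combines 667 nm fluorescence of each spot with its signal to noise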
# [9] = molecular target: Torsin-1A-interacting protein 1 (Homo sapiens) (UniProt Q5JTV8); assay: compound microarray binding of lysate hLAP1 – cell lysate, small-molecule microarray, COS7 lysate, 635/667 nm fluorescence, primary screen (AID 1116); settings: 635 nm fluorescence, higher = more signal
# Torsin-1A-interacting protein 1 (Homo sapiens), sequence (Q5JTV8 whole entry, looked up): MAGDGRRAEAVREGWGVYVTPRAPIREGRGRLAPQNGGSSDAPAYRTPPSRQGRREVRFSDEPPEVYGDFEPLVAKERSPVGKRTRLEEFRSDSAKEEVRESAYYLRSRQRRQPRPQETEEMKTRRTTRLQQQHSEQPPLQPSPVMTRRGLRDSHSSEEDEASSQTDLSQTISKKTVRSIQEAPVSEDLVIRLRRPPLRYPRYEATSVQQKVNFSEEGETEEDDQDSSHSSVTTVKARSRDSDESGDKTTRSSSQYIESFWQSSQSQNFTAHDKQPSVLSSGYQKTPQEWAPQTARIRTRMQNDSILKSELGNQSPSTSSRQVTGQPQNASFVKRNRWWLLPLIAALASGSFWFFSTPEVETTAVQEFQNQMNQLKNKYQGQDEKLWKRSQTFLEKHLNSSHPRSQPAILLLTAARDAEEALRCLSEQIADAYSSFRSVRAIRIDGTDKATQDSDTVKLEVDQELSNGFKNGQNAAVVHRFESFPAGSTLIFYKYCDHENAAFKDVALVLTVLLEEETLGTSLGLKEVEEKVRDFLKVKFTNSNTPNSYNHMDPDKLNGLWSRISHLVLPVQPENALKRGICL
# [10] = molecular target: Alpha-bungarotoxin (Bungarus multicinctus) (UniProt P60615); assay: compounds binding labelled alpha-BTX control protein – biochemical, small-molecule microarray, Alexa647 label, 635/667 nm fluorescence, artefact control for SMM control protein annotation, profiling panel (AID 1117); settings: alpha-BTX-A647 binding fluorescence, higher = more signal
# Alpha-bungarotoxin (Bungarus multicinctus), sequence (P60615 whole entry, looked up): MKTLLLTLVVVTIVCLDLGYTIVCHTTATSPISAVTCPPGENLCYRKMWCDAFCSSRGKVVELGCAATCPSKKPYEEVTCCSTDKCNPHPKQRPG
# Albumin (Bos taurus) = Albumin (Bos taurus) (UniProt P02769); assay: compounds binding labelled BSA control protein – biochemical, small-molecule microarray, Alexa647 label, 635/667 nm fluorescence, artefact control for SMM control protein annotation, profiling panel (AID 1118); settings: BSA-A647 binding, fluorescence 635 nm, higher = more signal;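 further: score merges 667 nm emission intensity and signal-to-noise per printed compound spot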
# Albumin (Bos taurus), sequence (P02769 whole entry, looked up): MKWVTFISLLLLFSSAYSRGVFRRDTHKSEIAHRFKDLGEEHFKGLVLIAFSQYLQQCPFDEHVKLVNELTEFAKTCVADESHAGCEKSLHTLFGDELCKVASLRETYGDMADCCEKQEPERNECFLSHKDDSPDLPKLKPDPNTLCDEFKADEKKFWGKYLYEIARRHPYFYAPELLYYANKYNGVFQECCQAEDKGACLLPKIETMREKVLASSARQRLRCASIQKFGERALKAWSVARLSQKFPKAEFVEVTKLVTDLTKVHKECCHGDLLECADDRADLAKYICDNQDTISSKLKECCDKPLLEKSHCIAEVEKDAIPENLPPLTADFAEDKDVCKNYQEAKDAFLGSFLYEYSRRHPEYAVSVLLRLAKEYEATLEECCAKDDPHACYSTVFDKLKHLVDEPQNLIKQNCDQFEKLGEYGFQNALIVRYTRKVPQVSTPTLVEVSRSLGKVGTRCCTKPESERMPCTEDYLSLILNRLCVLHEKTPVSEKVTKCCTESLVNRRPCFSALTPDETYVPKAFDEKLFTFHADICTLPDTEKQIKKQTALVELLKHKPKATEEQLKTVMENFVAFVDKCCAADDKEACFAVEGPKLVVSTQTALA
# [11] = probe aXIP binding to arrayed compounds – biochemical, NeuroSMM set, 635/667 nm fluorescence, primary screen (AID 1119); settings: small-molecule microarray, higher = more signal, called active from +8 up or from −8 down;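 further: probe is the protein aXip251-270 applied at 1 µg/mL to compound-printed slides; binding of probe to printed compounds measured as 667 nm fluorescence plus signal to noise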
# [12] = probe aNOTCH3 binding on compound microarray – biochemical, small-molecule microarray, 635/667 nm fluorescence, primary screen (AID 1120); settings: higher = more signal;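 further: probe is a biotin-tagged antibody raised against NOTCH3 rather than NOTCH3 protein; score merges spot fluorescence near 667 nm with spot signal to noise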
# [13] = probe aNOTCH2 binding on compound microarray – biochemical, small-molecule microarray, 635/667 nm fluorescence, primary screen (AID 1121); settings: higher = more signal;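 further: score merges feature fluorescence read at 667 nm with its signal to noise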
# [14] = molecular target: Carbonic anhydrase 2 (Homo sapiens) (UniProt P00918); assay: compounds binding carbonic anhydrase 2 – biochemical, small-molecule microarray, Alexa647-labelled CAII, profiling panel (AID 1122); settings: CAII-A647 binding fluorescence, higher = more signal
# [15] = COS7 lysate on small-molecule microarray, probe aHis, 635 nm (AID 1123); settings: COS7 cell lysate, fluorescence, higher = more signal;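 further: z-score combines 667nm fluorescence intensity with signal-to-noise per printed compound spot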
# [16] = probe aLAP1 signal on lysate-treated microarray – cell lysate, small-molecule microarray, COS7 lysate, primary screen (AID 1124); settings: probe aLAP1, fluorescence, higher = more signal;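 further: lysate comes from COS7 cells expressing LAP1 and is applied at 0.3 µg/mL; score merges spot fluorescence near 667 nm with signal-to-noise over triplicate slides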
# Sam68 (KHDRBS1) = assay: compounds binding KHDRBS1 protein – biochemical, small-molecule microarray, 635 nm fluorescence, primary screen (AID 1125); settings: higher = more signal;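 further: score merges 667 nm channel intensity with signal to noise over triplicate slides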
# [17] = test system: Chordin-like protein 2 (CHRDL2); assay: compounds binding chordin-like 2 – biochemical, small-molecule microarray, 635 nm fluorescence, primary screen (AID 1126); settings: fluorescence 635 nm, higher = more signal;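 further: printed compound slides probed with Chrdl2 protein at 4 µg/mL for 1 h at 4 C; score merges 667 nm emission intensity with signal to noise over three replicate slides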
# [18] = molecular target: Concanavalin-A (Canavalia ensiformis) (UniProt P02866); assay: compounds binding concanavalin A lectin – biochemical, small-molecule microarray, Alexa647 label, 635 nm, artefact control for SMM control protein annotation, primary screen (AID 1127); settings: ConA-A647 binding fluorescence, higher = more signal;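 further: z combines 667 nm emission intensity with signal-to-noise across three replicate slides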
# Concanavalin-A (Canavalia ensiformis), sequence (P02866 whole entry, looked up): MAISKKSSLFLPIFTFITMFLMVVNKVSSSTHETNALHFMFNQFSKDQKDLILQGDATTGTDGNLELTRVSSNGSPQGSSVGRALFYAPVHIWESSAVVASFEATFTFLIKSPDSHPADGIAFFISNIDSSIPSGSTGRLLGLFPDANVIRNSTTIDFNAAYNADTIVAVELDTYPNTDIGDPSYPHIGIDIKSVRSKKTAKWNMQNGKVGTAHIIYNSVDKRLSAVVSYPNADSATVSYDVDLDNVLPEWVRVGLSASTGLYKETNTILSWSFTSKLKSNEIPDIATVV
SMILES,composite z-score [1],z-score [2],composite z-score [3],composite z-score [4],composite z-score [5],composite z-score [6],composite z-score [7],composite z-score [8],composite z-score [9],composite z-score [10],composite z-score (Albumin (Bos taurus)),composite Z-score [11],composite z-score [12],composite z-score [13],composite z-score [14],composite z-score [15],composite z-score [16],composite z-score (Sam68 (KHDRBS1)),composite z-score [17],composite z-score [18]
COC(=O)CC=C[C@@H](C)[C@@H](C=NO[C@H](C)c1cn([C@@H]2COC[C@H]2O)nn1)NS(=O)(=O)c1ccc(C)cc1,-0.12,-0.483,0.722,-0.0535,-0.646,-0.144,-0.237,-0.246,0.0982,-0.361,-0.129,0.355 (inactive),0.0316,-0.0108,-0.156,0.0779,0.219,0.277,0.877,-0.653
O=C1OCCC=C1C(O)CCc1ccccc1 (stereo not given),-0.0602,-0.364,0.791,-0.818,-0.679,-0.0981,-0.13,0.0229,0.128,0.642,-0.561,0.149 (inactive),-0.158,-0.145,0.192,-0.215,0.181,-0.0924,0.575,-0.0631
CCOC(=O)[C@H](Cc1ccccc1)NC(=O)CCC1CC(OC(=O)NCc2ccc3c(c2)OCO3)CC2(CCCC(COC(=O)NCCC(C)C)O2)O1 (stereo not given in full),1.38,-1.01,0.619,0.487,-0.252,0.0704,0.0639,-0.19,0.0293,0.434,0.112,0.416 (inactive),0.0252,-0.0707,0.493,0.394,-0.133,0.907,0.309,1.11
CCOC(=O)C1=NO[C@]2(C=C(Br)C3(OCCCO3)[C@H]3O[C@H]32)C1,-1.53,0.426,0.306,-1.04,-0.175,-0.161,-0.0879,0.341,0.194,0.477,0.653,-0.455 (inactive),-0.239,-0.0907,0.114,-0.263,-0.157,-0.638,-0.31,-0.586
CC(C)=CCCC(C)=CCON=C1C[C@@H](O)[C@@H](O)[C@@H]2[C@@H]3C(=O)N(Cc4ccccc4)C(=O)[C@@H]3CC[C@H]12,0.759,-2.74,0.985,0.0703,-0.985,-0.164,-0.2,-0.0223,0.577,0.121,0.188,0.4 (inactive),0.0493,-0.175,0.754,1.26,0.146,1.29,0.955,0.541
O=C1CCCC=C1C(CCc1ccccc1)OC(=O)c1ccc(Br)cc1 (stereo not given),-2.1,1.15,0.572,-1.11,-0.622,-0.124,-0.147,-0.348,-0.108,-0.334,-0.457,-0.727 (inactive),-0.104,-0.146,-0.475,0.214,-0.815,-1.4,0.388,-0.612
CO[C@H]1COC(=O)CCC[C@@H](C)[C@H](OC)COC(=O)[C@@H]2CCCN2C(=O)CC=C[C@@H]1C,-1.68,-2.06,1.18,-0.984,-1.72,-0.236,-0.0533,-0.0553,1.09,0.199,-0.695,0.215 (inactive),-0.0074,-0.132,-0.465,-0.776,0.324,-0.113,1.46,-0.232
CCOC(=O)[C@H](CC(C)C)NC(=O)CCC1CC(OC(=O)NCCc2ccc(F)cc2)CC2(CCCC(COC(=O)NCCc3ccccc3OC)O2)O1 (stereo not given in full),1.29,-1.38,0.61,1.57,0.535,-0.119,0.157,-0.0787,0.793,0.493,0.788,0.0516 (inactive),-0.0647,-0.0781,0.56,0.907,0.419,1.29,0.337,1.09
CON=C[C@@H](NS(=O)(=O)c1ccc(C)cc1)[C@H](C)C=CCC(=O)OC,-0.933,0.604,0.532,-0.654,-1.31,-0.128,0.0756,-0.425,0.22,-0.0634,-0.625,-0.722 (inactive),-0.0173,-0.14,-0.374,0.0154,0.22,-1.35,1.26,-0.0082
CC(=O)OC[C@H]1O[C@H](CC=NO[C@H](C)c2cn([C@H](CO)Cc3ccccc3)nn2)C=C[C@@H]1OC(C)=O,1.16,-0.355,0.852,0.081,-0.367,-0.0231,-0.0553,0.223,0.213,1.27,0.376,-0.0641 (inactive),0.108,-0.0482,-0.0934,0.154,0.0588,1.29,0.41,0.597
COc1ccc(O[C@H]2C=C[C@@H](c3ccccc3)O[C@@H]2CON=C(C)CCC(=O)OC[C@H]2O[C@H](c3ccccc3)C=C[C@@H]2Oc2ccc(OC)cc2)cc1,-1.52,-1.15,-1.08,-0.63,-0.702,-0.176,-0.276,0.646,-1.17,-0.792,0.12,0.456 (inactive),-0.165,-0.123,-0.62,-1.14,-0.295,-2.54,-0.633,-0.652

# From PubChem BioAssay
